Laboratory results taken from PubChem BioAssay AID652105 (National Center for Advancing Translational Sciences (NCATS), 2013).
About 4,100 (1.2%) of roughly 330,000 compounds were called active. Roughly 2% stayed inconclusive and do not appear here. How the source made its calls: active means max response of -50% or lower; inconclusive means between -30% and -50%; inactive means -30% or higher. What follows is part of a selection rich in actives, with near analogues and random picks from the rest.

Each compound was assayed against Phosphatidylinositol 5-phosphate 4-kinase type-2 alpha (Homo sapiens) (UniProt P48426) (assay: qHTS for Inhibitors of phosphatidylinositol 5-phosphate 4-kinase (PI5P4K)). Conditions: PI5P4Kalpha enzyme, ADP-Glo luminescence, 60 min; hits give low values.
Phosphatidylinositol 5-phosphate 4-kinase type-2 alpha (Homo sapiens), sequence (P48426 whole entry, looked up): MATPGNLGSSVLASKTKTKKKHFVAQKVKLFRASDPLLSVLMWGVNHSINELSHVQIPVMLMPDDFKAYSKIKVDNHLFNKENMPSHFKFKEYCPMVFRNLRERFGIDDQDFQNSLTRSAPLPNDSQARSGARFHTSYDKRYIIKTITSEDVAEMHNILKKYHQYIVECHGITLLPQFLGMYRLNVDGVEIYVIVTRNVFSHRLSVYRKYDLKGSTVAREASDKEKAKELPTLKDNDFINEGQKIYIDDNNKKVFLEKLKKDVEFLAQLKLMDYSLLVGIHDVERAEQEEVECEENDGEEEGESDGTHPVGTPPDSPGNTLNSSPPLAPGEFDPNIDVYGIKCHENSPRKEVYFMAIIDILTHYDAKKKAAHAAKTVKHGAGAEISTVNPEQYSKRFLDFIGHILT
In short: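 PI5P4Kalpha ADP-Glo assay; 5 microM ATP final; 60 min RT reaction; HEPES pH 7.4/EGTA/CHAPS, 5% DMSO; controls lacking substrate or enzyme; luminescent end-point.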
Further: value at the top dose of about 77 µM.
On the % scale 0 is the no-effect control and ±100 the full control effect.

Max response, inactive:
COC(=O)[C@]12CCCCC=C1N(CCC1=CCCCC1)C(=O)[C@H](CC(=O)N1CCSCC1)C2 6.76%, Cc1ccc(/C=C/C(=O)Nc2cc(S(=O)(=O)N3CCCCCC3)ccc2OCC(F)(F)F)o1 2.97%, S=c1[nH]nc(COc2ccccc2)n1-c1ccccc1 2.36%, O=C(N/N=C/c1cc2c(cc1Br)OCO2)C1COc2ccccc2O1 (centres undefined) 0.44%, Cc1c(C(=O)NCc2ccc(C#N)cc2)sc(=O)n1Cc1ccc(C(=O)N(C)C)cc1 -1.71%, COc1ccc(C2=NN(C(C)=O)C(c3ccccc3)C2)cc1 (centres undefined) -5.07%, COCCNC(=O)C1CCCN(Cc2ccccc2Cl)CC1 (centres undefined) 0.686%, CC1(C(=O)Nc2ccc3c(c2)OCCO3)CSCC(=O)N1CCOc1ccccc1 (centres undefined) -1.05%, CC1(C)OC(=O)C2=C(C[C@@H](C3CCCCC3)O[C@@H]2c2ccc(Cl)cc2)O1 10.9%, CC(=O)N1Cc2cc(C(=O)NCc3cccc(F)c3)nc(-c3cccc(C4=CCCCC4)c3)c2[C@H]1CCO 12.2%, CCCCNC(=O)OC1CC2CC1[C@H]1CCCCN1C2=O (some centres undefined) 2.78%, COc1cccc(CN(C)C(=O)CC[C@H]2O[C@@H](n3cnc4c(NC(=O)c5ccccc5)ncnc43)[C@H](O)[C@@H]2O)c1 -6.93%, COC(=O)[C@@]12C[C@@H](CC(=O)NCCCCc3ccccc3)C(=O)N(CCc3ccc(OC)c(OC)c3)C1=CCC(C)(C)C2 21.2%, CCOC(=O)[C@]12CCCC=C1N(Cc1ccc(Cl)cc1Cl)C(=O)[C@H](CC(=O)N1CCCCC1)C2 12%, CCCCC[C@H](C)N1C[C@@H](COCc2ccccc2)Oc2cc(N3CCC[C@@H]3CO)ccc2S1(=O)=O 11.7%, N#Cc1cccc(NC(=O)c2cc(C3CCCCN3C(=O)CCc3ccccc3)on2)c1 (centres undefined) -3.06%, Cc1ccc(S(=O)(=O)Oc2ccc(/C=N/NC(=O)c3ccncc3)cc2)cc1 3.82%, FC(F)(F)c1cccc(-c2nc3ccccc3n2C(c2ccccc2)c2nc3ccccc3[nH]2)c1 (centres undefined) -4.13%, CCCCNC(=O)C[C@@H]1C[C@@]2(C(=O)OCC)CCC=C2N(Cc2ccco2)C1=O -0.539%, O=C(COC(=O)c1cccs1)NCc1cccs1 -2.68%, CCOC(=O)C=Cc1ccc(C(=O)OCC)[nH]1 2.97%, O=C1Nc2cc(C(=O)N3CCC(N4CCCCC4)CC3)ccc2S/C1=C\c1ccccc1 -1.98%, CCNC(=O)C1(C)CCCN(Cc2noc(-c3ccccc3OC)n2)C1 (centres undefined) -0.357%, C[C@H]1CN([C@@H](C)CO)C(=O)c2cc(Br)cnc2O[C@H]1CN(C)S(=O)(=O)c1cccs1 6.03%, COc1ccc(-c2coc3c(C(=O)NC(C)C)cccc23)c(C)c1 -1.18%, CCN(CC)CCNC(=O)c1ccc(NC(=O)c2cc(-c3ccncc3)nc3ccccc23)cc1 -5.2%, Nc1c(NCCc2ccccc2)c2ccccc2oc1=O -0.531%, O=C(NCc1ccco1)c1cccc(-c2ccc3nncn3c2)c1 5.11%, Cc1cc(NC(=O)CN2CCCC(C)C2)n(-c2nc3ccccc3s2)n1 (centres undefined) 14.1%, O=C(CSc1nnc(SCc2ccc(Cl)cc2)s1)N/N=C/c1ccccc1Cl -9.79%, O=C(NC(c1ccc(-c2ccccc2)cc1)c1cnccn1)C1CCN(CCOc2ccc(Cl)cc2Cl)CC1 (centres undefined) 31%, Cc1nc(Cl)c(C#N)c2c1CCCC2 -4.68%, O=C(Nc1cccc2ccccc12)c1[nH]c(-c2ccccc2)c2c1C(=O)N(C1CC1)C2=O -0.344%, OC(c1cc(Cl)cc(Cl)c1)c1ncc(-c2ccccc2C(F)(F)F)[nH]1 (centres undefined) 14.3%, Cc1ccc(-c2ccc(CN3C(C)C(=O)N(Cc4cn(CCC5OCCCO5)nn4)CCS3(=O)=O)cc2)cc1 (centres undefined) -1.32%, COc1cc2ccccc2cc1C(=O)Nc1ccc(N2CCOCC2)cc1 5.82%, COc1cc(OC)cc(-c2nnc(SCC(=O)Nc3ccc(C(=O)O)cc3)s2)c1 -16.4%, CN(C(=O)CN1CCN(c2cc(-c3ccc(OCc4ccccc4)cc3)ncn2)CC1)c1ccccc1 -25%, CN(C)c1cc(-c2ccc(F)cc2)oc(=O)c1Cl -9.22%, COc1cccc(-c2ccc3c(c2)N(Cc2ccccc2OC)C(=O)C(C)S3)c1 (centres undefined) 20.2%, O=c1[nH]c2ccccc2s1 5.23%, CCOC(=O)c1ccc(Nc2cc3ccccc3c(=O)[nH]2)cc1 3.2%, CC(C)CN1C(=O)CN(S(C)(=O)=O)CC1(C)C(=O)NCc1ccccc1 (centres undefined) -3.28%, CCCCN1C(=O)C(CC(=O)NCc2cccs2)CC(C(=O)N2CCCCCC2)=C1C (centres undefined) 8.96%, COc1cccc(-c2cc(NC(C)=O)c3ncc(-c4cccc(C(C)=O)c4)n3c2)c1 -0.237%, CCN(CC)CCN(C)C(c1ccnc2ccccc12)c1nnnn1-c1ccc2c(c1)OCCO2 (centres undefined) -0.0355%, O=C1c2cccnc2C(=O)N1Cc1cccs1 0.461%, COCOc1cccc(CN2CCC(C)(Oc3ccc(SC)cc3)C2)c1 (centres undefined) 9.73%, O=C(CCc1ccc(O)cc1)NN=Cc1cc(Br)ccc1O -16.2%, Cc1ccc(-c2c(C)n([O-])c3c([n+]2=O)CCC3)cc1 0.293%, S=C(NCCc1ccccc1)Nc1ccccc1 -4.55%, O=C(NC(=S)Nc1ccc(S(=O)(=O)N2CCOCC2)cc1)c1ccccc1[N+](=O)[O-] -13.4%, COc1ccc(N2C(=O)CC(Nc3ccc(F)cc3)C2=O)c([N+](=O)[O-])c1 (centres undefined) -6.93%, CCc1nc2c(OCc3ccc(F)c(F)c3)cccn2c1N(C)C(=O)c1ccco1 -3.84%, COc1cccc(-c2cnc3c(NC(C)=O)cc(-c4cccc(NC(C)=O)c4)cn23)c1 -7.23%, O=C1c2ccccc2-c2ccccc2NC1O (centres undefined) -1.89%, CN(C)C(=O)c1cccc(-c2cnc3c(NC=O)cc(-c4ccc(C(=O)N5CCOCC5)cc4)cn23)c1 -13.4%, Cc1cc(Br)ccc1NC(=O)CCCOc1cc(=O)n(C)c2ccccc12 3.17%, CC(=O)N1C[C@@H](CO)[C@@H](N(C)C(=O)c2ccco2)C[C@H]1c1ccccc1 -3.57%, C=CCOc1cccc(C2C(C(=O)c3ccc(C)o3)=C(O)C(=O)N2CCN2CCOCC2)c1 (centres undefined) 2.35%, CN(C(=O)COC(=O)Cc1ccccc1[N+](=O)[O-])C1CCS(=O)(=O)C1 (centres undefined) 1.78%, CCC(C(=O)NC(C)(C)C)n1c(-c2ccccc2)nc2ccccc21 (centres undefined) 1.82%, CCOC(=O)[C@]12CCCC=C1N(Cc1ccc3c(c1)OCO3)C(=O)[C@H](CC(=O)NCc1cccs1)C2 3.13%, CC1(C(=O)NCc2ccccc2)CN(S(C)(=O)=O)CC(=O)N1CC(F)(F)F (centres undefined) -7.01%, COc1ccc(CC(=O)N/N=C/c2cc([N+](=O)[O-])cc(Br)c2O)cc1 -27.2%, CCCNC(=O)c1cc(C2CCCCN2S(=O)(=O)c2ccc(C#N)cc2)on1 (centres undefined) 7.08%, CCOC(=O)c1c(NC(=S)NC(=O)/C=C/c2cccs2)sc(C)c1C -4.36%, COc1ccc(C)cc1-n1nnnc1SCc1nc2ccccc2c(=O)[nH]1 -6.87%

Max response, active:
CCn1cc(/C=C2/SC(=S)NC2=O)c(C)n1 -66.5%, COC(=O)C1=C(C(=O)OC)C(c2cc([N+](=O)[O-])ccc2O)c2sc(=O)[nH]c2S1 (centres undefined) -81%, O=C(c1cc2c(s1)CCC2)N1CCN(c2ccccc2)CC1 -53%, CCOC(=O)C(Sc1ncc(C#N)c(N)n1)C(C)C (centres undefined) -50.3%, Cc1cc(O)c(C(=O)/C=C/c2c(F)c(F)c(F)c(F)c2F)c(=O)o1 -77.8%, O=c1[nH]c2ccccc2n2c(-c3ccccc3)nnc12 -92.9%, COc1ccc(OCc2n[nH]c(=S)n2N)cc1 -58.2%, Nc1ccc2[nH]c(=S)sc2c1 -73.9%, O=C1/C(=C/c2ccc(F)cc2)SC(=S)N1NS(=O)(=O)c1ccccc1 -65.3%, CCOc1cccc(/C=N/N2C(=O)CSC2=S)c1O -51.6%, COc1cc(=O)[nH]c(=O)n1C(=O)Cc1ccccc1 -54.9%, O=C(Nc1nc(-c2ccncc2)cs1)C1COc2ccccc2O1 (centres undefined) -62.8%, CCOC(=O)C1Nc2ccc(C(F)(F)F)cc2C2C=CCC12 (centres undefined) -55.4%, CCc1nnc(NS(=O)(=O)c2ccc(NC(=S)NC(=O)/C=C/c3cccs3)cc2)s1 -51.8%, NNc1cccc(C=Cc2ccccc2)cc1=O -74.4%, COc1ccc(C2=NN(c3nc4ccccc4s3)C(=O)C2)cc1 -57.5%
